Shiga toxin inh – blocks Shiga toxin action in Vero cells; Vero cells, Shiga toxin protein synthesis inhibition reporter; inhibition, % at 38.7 µM; hit rate 9.2% among 290,000; AID 2315; in the data active means inhibition mostly above about 28%, no sharp cut-off; inactive means mostly below about 43%; further: 0% is about no effect
Pf growth 48h – P. falciparum growth inhibition at 48 hours (one generation) | AID 504832 | hit rate 5.9% among 310,000 | P. falciparum luciferase growth in erythrocytes, 48 h | Potency, µM (top dose mostly 28.7 µM), inactives show at the top dose activity change, negative = inhibition, actives largely listed as inhibitors; further: potency means the concentration at half of the fitted maximal effect; on the % scale 0 is the no-effect control and ±100 the full control effect
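Luminescence readout; reporter = integrated firefly luciferase in P. falciparum. RBC culture at 2% hematocrit, 0.1% parasitemia final, 37 C/5% CO2; decreased signal taken as growth inhibition.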
CHX counter – counter-screen hit for Shiga toxin inhibitors, cycloheximide. cell reporter, cycloheximide protein synthesis inhibition counterscreen. max response, %. hit rate 12% among 300,000; in the data active means max response mostly above about 13%, no sharp cut-off; inactive means mostly below about 14%; further: read at 38.3 µM for the half of the compounds with a filed dose; 0% is about no effect
NS1 inh – influenza NS1 inhibition; Potency, µM (doses to about 46.1 µM), inactives show at the highest dose activity, positive = more growth; hit rate 0.4% among 270,000; AID 2326; calls by dose curve; further: potency means the concentration at half of the fitted maximal effect; actives are rising curves; nearly all actives have a fitted effect of over 50% in size
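Growth recovery, yeast-based: influenza A NS1 expressed in S. cerevisiae causes slow growth, and suppressors are detected by OD600. The parent strain without NS1 is used as positive control.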
Pf growth 96h – P. falciparum growth inhibition at 96 hour, primary screen for plastid delayed-death inhibitors. hit rate 6.9% among 320,000. P. falciparum luciferase reporter growth, 96 h. Potency, µM (doses to about 28.7 µM), for inactives: at the top dose activity change, negative = inhibition, hits mostly inhibitors. AID 504834; further: potency means the concentration at half of the fitted maximal effect; on the % scale 0 is the no-effect control and ±100 the full control effect
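P. falciparum expressing integrated firefly luciferase grown in erythrocytes (2% hematocrit, 0.05% parasitemia final) with compounds for 96 hours at 37 C, 5% CO2. Growth inhibition read as loss of luminescence after adding luciferase detection reagent.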
Sm TGR block – blocks Schistosoma mansoni thioredoxin glutathione reductase | purified TGR, DTNB reduction, TNB absorbance 405 nm | Q962Y6 | hit rate 3% among 360,000 | Potency, µM (doses to about 114 µM), inactives show top-dose activity change, negative = inhibition, actives largely listed as inhibitors; further: potency means the concentration at half of the fitted maximal effect; on the % scale 0 is the no-effect control and ±100 the full control effect; nearly all actives have a fitted effect of over 60% in size
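Kinetic colorimetric format: TGR-catalysed, NADPH-driven DTNB reduction monitored via TNB absorbance. Enzyme dispensed at 20 nM; compound exposure 15 min at room temperature before reaction start.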
The depositor's hits bear a star; ? = inconclusive; / = no result given; [ ] = remark or other dose. Rows were chosen to be rich in hits. Some 21% of all compounds tested hit in one or more screens of this group. Unless noted, the call rests on the fitted dose curve; in most records, active means well fitted curve in the direction sought with a large enough effect; inconclusive means small, poorly fitted or top-dose-only effect, or another doubt; inactive means no such curve, though single readings can be large; an effect the other way counts as inactive or inconclusive.

SMILES | Shiga toxin inh | Pf growth 48h | CHX counter | NS1 inh | Pf growth 96h | Sm TGR block
CCCOc1ccc(/C(O)=C2/C(=O)C(=O)N(CCCn3ccnc3)C2c2cccs2)cc1 (configuration not stated) | 13.1 | 17.0% | 15.7* | 2.9% | 16.3% | -15.1%
O=C(O)c1cc(Nc2cc(Cl)c3nonc3c2[N+](=O)[O-])ccc1O | -3.1 | 17.8% | 2.5 | 4.4% | 15.0% | 0.1µM*
C#CCOCCOCCOCCNc1nc(N2CCN(C(=O)CCCCCCCCCCNC(=O)[C@@H](CCSC)n3cc(CCO)nn3)CC2)nc(N2CCN(C(=O)CCCCCCCCCCNC(=O)[C@H](CO)n3cc(CCCCCN)nn3)CC2)n1 | / | 1.04µM* | / | / | ? | -17.1%
COCCn1c(=NC(=O)CCS(=O)(=O)c2ccccc2)sc2cc(C)ccc21 | 18.2 | 93.3% | -0.9 | 5.4% | ? | 35.5µM*
Cc1cccc2sc(NNC(=O)c3ccc(S(=O)(=O)N4CC(C)CC(C)C4)cc3)nc12 (configuration not stated) | -2.5 | ? | -2.6 | 9.0% | 2.94µM* | -14.5%
CSc1cccc(NC(=O)/C=C/c2cccc(Cl)c2)c1 | 143.4* | 29.6% | 72.0* | -116.8% | 38.2% | -1.4%
CCOC(=O)C1(C)C=C(Nc2ccc(C(=O)O)cc2)C(=O)N1c1ccc(C(=O)O)cc1 (configuration not stated) | / | / | / | / | / | -8.6%
O=C(O)c1ccc(N2C(=O)/C(=C/C=C/c3ccccc3)SC2=S)cc1 | -3.5 | -62.1%[1.15 µM] | -3.7 | 6.9% | 33.3% | 6.5%
N#C/C(=C\c1cc([N+](=O)[O-])c(N2CCCCC2)cc1N1CCCCC1)c1nn(-c2ccccc2)c(N)c1C#N | -11.9 | ? | 7.5 | 19.9% | ? | -17.7%
CC(C)c1ccc(NC(=O)C(NS(=O)(=O)c2ccc3c(c2)CCC(=O)N3)c2ccccc2)cc1 (configuration not stated) | / | / | / | / | / | -2.4%
COc1ccc(OCc2nc(N)nc(Nc3ccc(C)cc3)n2)cc1 | 17.0 | 19.5% | 15.1* | 2.6% | -11.0% | -21.0%
CCC1c2ccc(C)n2CCN1C(=O)Nc1cc(Cl)ccc1OC (configuration not stated) | 7.8 | -28.2% | -1.6 | 9.6% | ? | -32.5%
O=C(CSc1nccc(=O)[nH]1)Nc1ccc(N2CCOCC2)cc1 | -4.1 | 1.0% | -1.1 | 9.6% | ? | 2.1%
Cc1cccc(NC(=O)c2c(O)c3ccccc3[nH]c2=O)c1 | 38.1* | 69.4% | 32.8* | 4.5% | -37.7% | -11.8%
CC(=O)Nc1ccc(C(=O)CSc2nnnn2C)cc1 | -3.3 | -7.3% | -0.8 | -6.3% | 0.0% | -12.8%
O=C(O)c1ccc(CSc2nc3ccccc3[nH]2)cc1 | -6.2 | -5.3% | 1.0 | 3.7% | ? | -9.9%
COc1cccc(-n2c(=O)c3c(C)c(C)sc3n(Cc3ccccc3C#N)c2=O)c1 | / | / | / | / | / | 4.0%
Cc1cccc(-c2noc(CN(C(=O)c3c(-c4ccccc4Cl)noc3C)C(C)C)n2)c1 | -1.5 | / | 0.2 | -45.1% | ? | 2.7%
Cc1ccc(OC(=O)c2ccc(S(=O)(=O)N(C)C)cc2)c(-n2nc3ccccc3n2)c1 | 80.7* | 284.9% | 34.0* | ? | 440.2% | -16.8%
O=C(N[C@H]1CCCCNC1=O)c1cc(COc2ccc(F)cc2F)on1 | 9.5 | 35.5% | 19.4* | 4.4% | -22.8% | 3.3%
Cc1ccc(NC(=O)CN2C(=O)COc3ccc(S(=O)(=O)Nc4ccccc4)cc32)c(C)c1 | / | / | / | / | / | 2.5%
O=C(NCC1(N2CCOCC2)CCCCC1)c1ccc(Cl)c(S(=O)(=O)NCc2ccco2)c1 | -8.1 | 6.57µM* | 7.7 | -7.6% | 25.7% | -33.9%
CCOC(=O)c1ccc(-n2c(CCC(=O)O)ccc2-c2ccc(F)cc2)cc1 | 19.7 | 3.2% | -1.5 | 1.7% | 56.8% | 22.4µM*
CCOc1ccc2nc(NC(=O)C3=NN(c4ccccc4)C(=O)CC3)sc2c1 | 54.6 | 1.2% | 30.1* | 8.7% | 112.0% | 19.2%
CN1CCN(c2ccc(Cl)cc2NC(=O)/C=C/c2cccc(F)c2)CC1 | -23.7 | 9.28µM* | 3.0 | -4.1% | ? | 1.2%
SMILES | Shiga toxin inh | Pf growth 48h | CHX counter | NS1 inh | Pf growth 96h | Sm TGR block
COc1ccc(-n2c(Cc3cccn3C)nnc2SCC(=O)N2CCCC2)cc1 | -1.8 | ? | -3.0 | ? | ? | -30.8%
CCC(=O)Nc1ccc(N2CCCCC2)cc1 | 65.1 | / | 37.1* | 3.1% | 17.1% | -10.8%
COc1ccc(OCCCC(=O)Nc2ccc(S(=O)(=O)N3CCOCC3)cc2)cc1 | / | ? | / | / | ? | -19.6%
CCCn1c(SC(C)C(=O)NCC2CCCO2)nc2sc3c(c2c1=O)CCC3 (configuration not stated) | / | 13.1µM* | / | / | ? | -4.2%
CCc1cccc2cc(C(O)CNC(C)(C)C)oc12 (configuration not stated) | -5.8 | / | -1.5 | / | / | /
CCN(CCO)CCCC(C)Nc1ccnc2cc(Cl)ccc12 (configuration not stated) | 3.9 | 0.151µM* | -2.7 | / | 0.169µM* | /
CC(C)C(=O)Nc1ccc2c(c1)nc(CCN1CCCCC1)n2C | 5.1 | 31.4% | 6.4 | 2.0% | 41.2% | -10.2%
N/C(=N\OC(=O)c1ccc(Cl)cc1)c1ccccn1 | 32.6 | -57.9% | 7.2 | -160.6% | -138.1% | 7.3%
Cc1ccc(S(=O)(=O)N2CCOC23CCN(C(=O)c2ccc(Cl)cc2Cl)CC3)cc1 | -6.6 | ? | -3.6 | -14.7% | 23.6% | 7.94µM*
O=C1CN(/N=C/c2ccc([N+](=O)[O-])o2)C(=O)N1 | -13.6 | 13.1µM* | -2.9 | -1.1% | 4.15µM* | ?
Cc1ccc(-n2c(SCC(=O)OC(C)C)nnc2-c2ccncc2)cc1 | -2.3 | ? | 1.5 | -8.6% | 19.6% | -25.9%
COC(=O)c1ccc2c(c1)NC(=O)c1ccccc1S2 | -19.8 | -21.8% | -6.5 | 11.0% | -7.6% | 8.5%
COc1ccc(NC(=O)N(CCN2CCCC2)Cc2cc3cc(OC)c(OC)cc3[nH]c2=O)cc1 | 3.8 | 9.28µM* | 0.8 | 0.1% | ? | -29.2%
Cc1csc(C(C)NC(=O)c2ccc(OC3CCN(CCc4ccccc4)CC3)cc2)n1 (configuration not stated) | 15.6 | 10.4µM* | 13.8 | -6.7% | 9.4% | 3.9%
CCOCCOC(=O)c1ccc(NC(=O)/C=C/c2ccc(OC)c(OC)c2)cc1 | / | / | / | / | / | -5.5%
O=[N+]([O-])c1ccc(NNC(=S)Nc2ccccc2)cc1 | 97.3* | -56.3% | 37.1* | -80.1% | / | -25.8%
c1ccc2c(Nc3ccc4c(c3)OCCO4)c3c(nc2c1)CCCC3 | -2.6 | ? | 14.5 | / | ? | -5.5%
Cc1cc(C)cc(NC(=O)CSCc2cc(=O)c3ccc(C)c(C)c3[nH]2)c1 | / | / | / | / | / | -1.5%

High-throughput results: PubChem, National Center for Advancing Translational Sciences (NCATS)
